Screening data deposited in PubChem by National Center for Advancing Translational Sciences (NCATS).
HepG2 tox: HepG2 cytotoxicity, counter-screen for TGF-b inhibitors; HepG2 CAGA-GFP viability, ATP luminescence, 18 h; Potency, µM (top dose mostly 46.1 µM), for the others: at the top dose activity change, negative = cytotoxicity, actives largely listed as cytotoxic; 410,000 compounds, 0.76% hits; further: potency means the concentration at half of the fitted maximal effect
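CellTiter-Glo luminescence gave cytotoxicity after 18 hours at 37 degrees C. The cells were HepG2 CAGA-GFP in 1% FBS DMEM, stimulated with 500 pg/mL TGF-beta after compound addition. %Activity was normalised to no-cell wells (complete cell-killing) and DMSO (no toxicity), and curves were fitted and classified.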
TDP1 cell noCPT: qHTS for Inhibitors of human tyrosyl-DNA phosphodiesterase 1 (TDP1): qHTS in cells in absence of CPT; DT40 Tdp1-/- hTDP1 cells, no CPT, ATP luminescence, 48 h; Potency, µM (top dose mostly 46.2 µM), for the others: at the highest dose activity change, negative = growth inhibition, hits mostly inhibitors; 420,000 compounds, 15% hits; AID 686978, 2013; further: potency means the concentration at half of the fitted maximal effect; on the % scale 0 is the no-effect control and ±100 the full control effect; nearly all actives have a fitted effect of over 55% in size
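Seeded 400 DT40-hTDP1 cells/well (vehicle DMSO, no 20 nM CPT); pinned compounds; ≥48 hr at 37 °C; CellTiter-Glo luminescence as viability measure.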
TGFb inhibitor: inhibitors of TGF-b signaling. HepG2 CAGA-GFP TGF-b/SMAD3 reporter, GFP fluorescence, 18 h; TGF-beta stimulated, 500 pg/mL final. Potency, µM (highest dose often 46.1 µM), for inactives: top-dose activity, negative = inhibition, usual class: inhibitors. 410,000 compounds, 1.2% hits. AID 588855; further: potency means the concentration at half of the fitted maximal effect; on the % scale 0 is the no-effect control and ±100 the full control effect; nearly all actives have a fitted effect of over 65% in size
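Per well, imaged GFP fluorescence of HEPG2 CAGA-GFP cells gives the signal; cells get compound, then TGF-beta (500 pg/mL final), 18 h at 37 degrees C; %Activity versus -TGF-beta and +DMSO controls.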
TDP1 cell CPT: DT40-hTDP1 cell growth loss with CPT; 420,000 compounds, 12% hits; AID 686979; Potency, µM (series often up to 46.2 µM), for inactives: top-dose activity change, negative = growth inhibition, most hits filed as inhibitors; chicken DT40 Tdp1-/-;hTDP1 cells + 20 nM CPT, ATP luminescence, 48 h; further: potency means the concentration at half of the fitted maximal effect; on the % scale 0 is the no-effect control and ±100 the full control effect; nearly all actives have a fitted effect of over 55% in size
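Chicken DT40 Tdp1-/- cells stably complemented with human TDP1 were seeded at 400 cells/well in medium containing 20 nM camptothecin, exposed to pin-transferred compounds, and grown at 37 °C for at least 48 hr. Viability was read as ATP luminescence.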
TDP1 inh: TDP1 (human) enzyme inhibition | Q9NUW8 | recombinant TDP1, AlphaScreen DNA substrate cleavage | Potency, µM (series often up to 130 µM), without a hit: at the top dose activity change, negative = inhibition, usual class: inhibitors | 350,000 compounds, 0.28% hits; further: potency means the concentration at half of the fitted maximal effect; on the % scale 0 is the no-effect control and ±100 the full control effect; nearly all actives have a fitted effect of over 40% in size
Target sequence (Q9NUW8 whole entry, looked up): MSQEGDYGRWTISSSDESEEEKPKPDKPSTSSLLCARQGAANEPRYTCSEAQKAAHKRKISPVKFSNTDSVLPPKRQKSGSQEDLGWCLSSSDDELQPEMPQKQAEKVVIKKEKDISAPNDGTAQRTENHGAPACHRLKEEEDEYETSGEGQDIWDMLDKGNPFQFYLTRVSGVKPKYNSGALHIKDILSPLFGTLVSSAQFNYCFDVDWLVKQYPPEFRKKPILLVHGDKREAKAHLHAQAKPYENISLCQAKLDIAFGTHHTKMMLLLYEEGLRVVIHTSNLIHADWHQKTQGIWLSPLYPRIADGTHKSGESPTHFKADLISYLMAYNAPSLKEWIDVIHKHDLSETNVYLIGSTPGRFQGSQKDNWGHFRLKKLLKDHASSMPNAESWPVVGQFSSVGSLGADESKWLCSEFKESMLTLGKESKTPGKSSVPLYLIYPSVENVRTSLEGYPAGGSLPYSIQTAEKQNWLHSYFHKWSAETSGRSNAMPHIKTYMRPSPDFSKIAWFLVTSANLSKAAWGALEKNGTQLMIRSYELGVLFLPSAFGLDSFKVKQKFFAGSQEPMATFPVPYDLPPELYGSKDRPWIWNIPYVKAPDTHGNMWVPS
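E. coli-derived human Tdp1, 1 nM final. Cpd preinc 15 min RT; substrate 15 nM final, 5 min RT; AS bead mix 10 ug/ml final, 10 min RT. Signal loss = tyrosine-FITC cleavage. No-enzyme wells = max signal.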
IL1B secr inh: inflammasome signaling inhibition, IL-1 beta readout. THP-1 LPS/ATP IL-1B secretion, AlphaLISA, 16 h; stronger effect = lower value. activity change, % at 57.5 µM. 360,000 compounds, 4.7% hits; in the data active means activity change below about -50%; inconclusive means mostly about -30% to -49%; further: on the % scale 0 is the no-effect control and ±100 the full control effect
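THP-1 cells pretreated 1 hr with compounds (up to 57.5 uM final), then stimulated with LPS (250 ng/mL final) plus ATP (1.25 mM final); secreted IL-1B measured by AlphaLISA after 16 hr, decreased signal indicating inhibition.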
Active calls of the source: *; ? = inconclusive; . = not tested or not shown; [ ] = remark or other dose. Compounds with a hit are over-represented: about 19% of the library has one in this group of screens. Unless noted, the call rests on the fitted dose curve; in most records, active means well fitted curve in the direction sought with a large enough effect; inconclusive means small, poorly fitted or top-dose-only effect, or another doubt; inactive means no such curve, though single readings can be large; an effect the other way counts as inactive or inconclusive.

SMILES	HepG2 tox	TDP1 cell noCPT	TGFb inhibitor	TDP1 cell CPT	TDP1 inh	IL1B secr inh
CSc1ccc(CCNC(=O)c2ccc(-c3nc(COc4ccccc4)c(C)o3)cc2)cc1	6%	-17%	9%	-10%	3%	.
O=C(NCCCN1CCCCCC1)c1ccc2c(c1)sc1nc(-c3ccccc3)cn12	16µM*	3.7µM*	?	6.5µM*	5%	.
CN(Cc1ccccc1)c1cc2c(c3c1ccn3C)C1CCC2C1 (centres undefined)	-31%	?	-7%	?	.	-14
Cc1ccccc1OCCC(=O)OCC(=O)N1CCN(S(=O)(=O)c2ccc(Cl)cc2)CC1	0%	-26%	0%	-12%	.	12
COc1ccc(N(C(=O)c2snc(C(N)=O)c2N)C(C(=O)NCc2ccccc2)c2ccc(O)cc2)cc1 (centres undefined)	-37%	23µM*	11%	?	11%	-21
CCCC(=O)NCC(c1ccc2c(c1)OCO2)N1CCN(c2ccccc2)CC1 (centres undefined)	-1%	?	11%	?	7%	.
Cc1ccc(OCc2ccc(C(=O)NCc3cccnc3)cc2)cc1C	1%	5.2µM*	?	3.3µM*	-3%	-54*
CN(C)S(=O)(=O)c1ccc(NC(=O)N2CCN(c3ccccc3Cl)CC2)cc1	-33%	?	8%	-28%	3%	?
Cc1nn(C)cc1CN1CCCC(C(=O)c2ccc(-c3ccccc3)c(F)c2)C1 (centres undefined)	-12%	18µM*	-10%	18µM*	.	-57*
CCOC1=C2CN(S(=O)(=O)c3ccc(C)cc3)C(c3cccc(Cl)c3)CC2NC(c2ccccc2)C1 (centres undefined)	.	?	.	18µM*	.	-15
C(=C\c1ccnc2ccccc12)/c1ccccc1	-23%	13µM*	3%	?	.	.
Clc1cccc(CNc2ncnc3nc[nH]c23)c1	-7%	?	-1%	?	.	.
Cc1ccc(C)c(N2CCN(CCCNC(=O)Cn3ncc4c5ccccc5n(C)c4c3=O)CC2)c1	14%	10µM*	13%	15µM*	3%	.
O=C(c1ccc(-c2ccccc2)c(F)c1)C1CCCN(C(=O)c2cncs2)C1 (centres undefined)	-11%	13µM*	1%	?	3%	?
COCCNC(=S)N1CCC(Cc2ccccc2)CC1	-3%	?	-18%	?	7%	6
O=C1CCc2cc(S(=O)(=O)NCCC(=O)NC3CCCCC3)ccc2N1	2%	22%	-10%	7%	1%	10
COC(=O)C1=C(C)N(Cc2ccccc2)C(=O)N[C@H]1c1ccc(Br)cc1	-6%	7%	-1%	2%	5%	-54*
CCN1CCN(c2c(S(=O)(=O)c3ccc(Cl)cc3)cnc3ccccc23)CC1	8%	?	?	13µM*	1%	.
[O-][n+]1onc2c1CCc1c-2nc(-c2ccccc2)n1OCc1ccccc1	3%	-18%	9%	?	7%	-19
COc1ccc(NS(=O)(=O)c2ccc(-c3coc(C)n3)cc2)cc1	-15%	-25%	-7%	?	2%	11
CCOC(=O)C(=CNc1cc(C)nn1-c1ccccc1)C(=O)OCC	-13%	16µM*	-4%	21µM*	2%	10
COc1ccc(Nc2nnc(SC(C(=O)Nc3ccc(OC)c(Cl)c3)c3ccccc3)s2)cc1 (centres undefined)	-19%	13µM*	5%	23µM*	1%	-10
CC(C)CC(=O)O/N=C1\C(=O)N(c2ccccc2)c2ccccc21	-81%	23µM*	8%	21µM*	2%	-64*
N#CC(C#N)=C1C=CC=CN1/C(=C\c1ccccc1)C(=O)c1cccs1	-18%	3.7µM*	-16%	1µM*	5%	-18
CCc1nc2c(OCc3ccc(OC)cc3)cccn2c1N(C)C(=O)c1ccncc1	2%	-22%	29%	-5%	.	24
CCOC(=O)c1c(NC(=O)Cc2coc3cc(C)cc(C)c23)sc2c1CCC2	1%	-14%	-3%	-12%	0%	.
Cc1c(NC(=O)c2ccccc2)cc(C(C)C)c(O)c1S(=O)(=O)c1ccc(Cl)cc1	-25%	?	-9%	21µM*	-2%	.
CCN(CC(=O)Nc1ccccc1C(=O)Nc1ccccc1)Cc1nc2ccccc2c(=O)[nH]1	1%	-1%	-23%	11%	9%	57
CNc1ncnc2c1ncn2[C@@H]1O[C@H](CO)[C@@H](O)[C@H]1O	6%	-23%	?	?	2%	55
O=C(/C=C/c1ccccc1)Nc1cc(-c2nc3ccccc3o2)ccc1Cl	10%	-25%	?	?	4%[12.3 µM]	.
